Source: PubChem BioAssay (Tox21)
Inconclusive results are not listed. A number with no mark means an inactive call. Calls come from the whole dose curve; as a rule, active = well fitted cell-killing curve with a large enough effect in the repeat runs; inconclusive = weak or mixed curves, or effect the other way; inactive = flat fitted curve, though single readings scatter.
% is set by controls: 0 for no effect and ±100 for the full control effect.

Assay: qHTS assay to identify small molecule agonists of the TGF-beta/Smad signaling pathway - cell viability counter screen (AID 1346829); note: top concentration of the series differs between compounds; nearly all actives have a fitted effect of over 45% in size
Conditions: SBE-bla HEK293T viability, CellTiter-Glo luminescence, 5 h; series mostly up to 76.8 µM; activity change, negative = cytotoxicity: at the top concentration
Excerpt: National Center for Advancing Translational Sciences [NCATS]
NIH Chemical Genomics Center [NCGC]
U.S. Environmental Protection Agency [EPA]
National Institutes of Environmental Health Sciences [NIEHS]
National Toxicology Program [NTP]
U.S. Food and Drug Administration [FDA]
Transforming growth factor beta (TGF-beta) superfamily consists of a large number of structurally related dimeric proteins that act as hormones or local mediators in regulating a wide range of biological functions. This superfamily includes TGF-betas themselves, the bone morphogenetic proteins (BMPs) and the activins. These ligands induce oligomerization of serine/threonine receptor kinases and phosphorylate the cytoplasmic signaling molecules of Smad protein family. CellSensor SBE-bla HEK 293T cell line (Life Technologies, Carlsbad, CA), responsive to TGF-beta was used to screen Tox21 10K compound library for identification of agonists/antagonists of the Smad signaling pathway. This cell line contains a beta-lactamase reporter gene under control of the Smad binding element (SBE) stably integrated into HEK 293T cells. Also cytotoxicity of the compounds was tested in parallel by measuring the cell viability using CellTiter-Glo assay system in the same wells.
Tox21 Assay Protocol Summary:
SBE-bla HEK 293T cells were dispensed at 4,000/well in 6 uL of assay medium into black wall/clear-bottom 1536-well plates using a Multidrop Combi (ThermoFisher Scientific, Waltham, MA) dispenser. After the assay plates were incubated at 37 C and 5% CO2 for an overnight, 23 nL of compounds dissolved in DMSO, positive controls or DMSO only was transferred to the assay plate by a Pintool station (Kalypsys, San Diego, CA). The assay plates were incubated at 37 C and 5% CO2 for 5 hr. One uL of LiveBLAzer B/G FRET substrate (Life Technologies) was added using a Flying Reagent Dispenser (FRD, Aurora Discovery, San Diego, CA) and the plates were incubated at room temperature for 2 hr. Fluorescence intensity (405 nm excitation, 460 nm and 530 nm emissions) was measured using an Envision plate reader (PerkinElmer, Shelton, CT). For cytotoxicity read, 4 uL of CellTiter-Glo reagent (Promega Corporation, Madison, WI) was added to each well of the assay plates using FRD. After 30min incubation at room temperature, the luminescence intensity was measured using ViewLux plate reader (PerkinElmer).
With `CCC(C)(C)C1CCC(=O)CC1` the “activity change, negative = cytotoxicity” value was 1.69%. For `COCC(=O)Nc1c(I)c(C(=O)NCC(O)CO)c(I)c(C(=O)N(C)CC(O)CO)c1I` (stereo not given), the “activity change, negative = cytotoxicity” value was 8.5% [at 35.3 µM]. For `Cc1nc2ccccc2c(=O)o1`, the “activity change, negative = cytotoxicity” value was 8.83%. With `Cc1ccccc1N1CCN(CCc2nnc3n2CCCC3)CC1` the “activity change, negative = cytotoxicity” value was 8.85% [at 35.3 µM]. In the case of `COCCOCCOCCOC`, the “activity change, negative = cytotoxicity” value was -10.7%. In the case of `CN(C)CCCNCCC#N`, the “activity change, negative = cytotoxicity” value was -1.01%. With `CCS(=O)(=O)CCn1c([N+](=O)[O-])cnc1C` the “activity change, negative = cytotoxicity” value was 8.45% [at 35.3 µM]. For `O=C1c2ccccc2-c2ccccc21`, the “activity change, negative = cytotoxicity” value was -19.5%. Work on `O=c1[nH]c(=O)c2[nH]c(=O)[nH]c2[nH]1` yielded an activity change, negative = cytotoxicity of -0.0048% [at 6.97 µM]. In the case of `O=S(=O)(O)CCO`, the “activity change, negative = cytotoxicity” value was 10.3%. With `CC1CCC(C(C)(C)S)C(=O)C1` (stereo not given) the “activity change, negative = cytotoxicity” value was -7.15%. With `CC(=O)OC[C@H]1O[C@@H](OC(C)=O)[C@H](OC(C)=O)[C@@H]1OC(C)=O` the “activity change, negative = cytotoxicity” value was 20.6% [at 35.3 µM]. With `c1ccc(CNc2ncnc3nc[nH]c23)cc1` the “activity change, negative = cytotoxicity” value was -10.7%. With `C[C@H]1O[C@H](O[C@H]2[C@H](O)[C@@H](O)[C@@H](O[C@H]3[C@H](O)[C@@H](O)[C@H](O)O[C@@H]3CO)O[C@@H]2CO)[C@H](O)[C@@H](O)[C@@H]1N[C@H]1C=C(CO)[C@@H](O)[C@H](O)[C@H]1O` the “activity change, negative = cytotoxicity” value was -4.62% [at 35.3 µM]. With `CCc1nccnc1C` the “activity change, negative = cytotoxicity” value was -1.47%. With `CCCCC[Si](OCC)(OCC)OCC` the “activity change, negative = cytotoxicity” value was -14.9%. For `CCCCC(CC)COC(=O)c1ccccc1` (stereo not given), the “activity change, negative = cytotoxicity” value was -11.2%. In the case of `Cc1oc(=O)oc1CN1CCN(c2cc3c(cc2F)c(=O)c(C(=O)O)c2n3C(C)S2)CC1` (stereo not given), the “activity change, negative = cytotoxicity” value was -13.2% [at 35.3 µM]. With `O=C(O)C(=O)Nc1cccc(-c2nn[nH]n2)c1` the “activity change, negative = cytotoxicity” value was 4.6% [at 35.3 µM]. For `Cc1cccc(C(=O)O)c1[N+](=O)[O-]`, the “activity change, negative = cytotoxicity” value was 10.3%. In the case of `CCOC(=O)C(C)(C)C`, the “activity change, negative = cytotoxicity” value was -4.81%. In the case of `CCN1CN(CC)CN(CC)C1`, the “activity change, negative = cytotoxicity” value was 2.23%. In the case of `CCCCCCCCCCCCC1CO1` (stereo not given), the “activity change, negative = cytotoxicity” value was 0.572%. With `OC[C@@H](O)[C@H](O)[C@@H](O)[C@@H](O)CO` the “activity change, negative = cytotoxicity” value was 16.5%. With `C[C@H](CCC(=O)NCC(=O)O)[C@H]1CC[C@H]2[C@@H]3[C@H](O)C[C@@H]4C[C@H](O)CC[C@]4(C)[C@H]3C[C@H](O)[C@]12C` the “activity change, negative = cytotoxicity” value was -11.4%. With `O=C(O)c1ccccc1C(=O)OCc1ccccc1` the “activity change, negative = cytotoxicity” value was 4.77%. With `C/C=C(\C)C(=O)OCC/C=C\CC` the “activity change, negative = cytotoxicity” value was 9.83%. With `CCCCC(CC)C(=O)OC(C)C` (stereo not given) the “activity change, negative = cytotoxicity” value was 5.71%. In the case of `CCN(CC)C(=O)C1CN2CCc3cc(OC)c(OC)cc3C2CC1OC(C)=O` (stereo not given), the “activity change, negative = cytotoxicity” value was 13.3% [at 35.3 µM]. With `CC(C)CCO` the “activity change, negative = cytotoxicity” value was 2.08%. In the case of `CCC(C)(CCC(C)C)C(=O)[O-].CCC(C)(CCC(C)C)C(=O)[O-].[Zn+2]` (stereo not given), the “activity change, negative = cytotoxicity” value was -14.8%. With `CN=C(NC#N)NCCSCc1csc(N=C(N)N)n1` the “activity change, negative = cytotoxicity” value was 1.9% [at 35.3 µM]. In the case of `Nc1cc(Cl)cc(S(=O)(=O)O)c1O`, the “activity change, negative = cytotoxicity” value was 5.87%. For `NC(Cc1c[nH]c2ccccc12)C(=O)O` (stereo not given), the “activity change, negative = cytotoxicity” value was -1.27% [at 35.3 µM]. In the case of `CNC(=O)C(c1ccccc1)c1ccccc1`, the “activity change, negative = cytotoxicity” value was 1.17%. For `NS(=O)(=O)c1cc2c(cc1Cl)NC(CC1CCCC1)NS2(=O)=O` (stereo not given), the “activity change, negative = cytotoxicity” value was -4.33% [at 35.3 µM]. In the case of `C[C@H](CCC(=O)O)[C@H]1CC[C@H]2[C@@H]3[C@H](O)C[C@@H]4C[C@H](O)CC[C@]4(C)[C@H]3C[C@H](O)[C@]12C`, the “activity change, negative = cytotoxicity” value was 2.15% [at 35.3 µM]. For `CCCCCC1CCCC(=O)O1` (stereo not given), the “activity change, negative = cytotoxicity” value was 8.18%. In the case of `N#CCCOCCOCCC#N`, the “activity change, negative = cytotoxicity” value was 20%. With `Cc1ccc2c(c1)c1c3n2CCNC3CCC1` (stereo not given) the “activity change, negative = cytotoxicity” value was -13.7% [at 35.3 µM].
